Assay results: PubChem BioAssay (Tox21)
Results filed as inconclusive are left out. The source made the active and inactive calls. The call rests on the fitted dose curve.

target: Acetylcholinesterase (Homo sapiens) (UniProt P22303); assay: Acetylcholinesterase (AChE) small molecule antagonists: colormetric cell-based qHTS assay (AID 1347395); conditions: SH-SY5Y cells AChE activity, colorimetric (Ellman); series mostly up to 115 µM; activity, negative = inhibition: at the top concentration; further: nearly all actives have a fitted effect of over 30% in size
Summary of the method: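 SH-SY5Y cells, plated overnight at 37 C, were exposed to compounds for 30 min at 37 C and 5% CO2. Acetylthiocholine plus DTNB was then added, and thiocholine from endogenous AChE was quantified colorimetrically after 90 min at 37 C.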
On the % scale 0 is the no-effect control and ±100 the full control effect.

Acetylcholinesterase (Homo sapiens), sequence (P22303 whole entry, looked up): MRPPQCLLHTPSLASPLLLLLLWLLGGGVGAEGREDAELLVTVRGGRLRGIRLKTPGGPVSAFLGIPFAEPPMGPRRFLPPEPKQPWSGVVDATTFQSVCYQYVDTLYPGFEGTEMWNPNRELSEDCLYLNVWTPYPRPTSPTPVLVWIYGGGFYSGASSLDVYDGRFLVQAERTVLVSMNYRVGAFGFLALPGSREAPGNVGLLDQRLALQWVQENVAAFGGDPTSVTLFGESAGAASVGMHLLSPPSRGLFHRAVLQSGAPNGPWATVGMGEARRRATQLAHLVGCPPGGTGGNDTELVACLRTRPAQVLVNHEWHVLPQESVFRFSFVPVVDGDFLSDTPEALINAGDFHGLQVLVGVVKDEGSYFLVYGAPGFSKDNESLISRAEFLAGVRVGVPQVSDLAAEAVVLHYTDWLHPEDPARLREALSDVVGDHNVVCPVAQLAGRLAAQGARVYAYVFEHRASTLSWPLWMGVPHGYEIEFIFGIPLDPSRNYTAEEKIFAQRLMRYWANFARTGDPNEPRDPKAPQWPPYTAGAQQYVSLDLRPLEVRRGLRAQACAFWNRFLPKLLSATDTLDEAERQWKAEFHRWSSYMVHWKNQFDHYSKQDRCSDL

Q: Which “activity, negative = inhibition” value does the source give for `CCCCC(CC)COP(=O)(O)O` (stereo unspecified) here?
A: 0% (inactive)

Q: Which “activity, negative = inhibition” value does the source give for `CCCCCCCCCC#N` here?
A: 0.409% (inactive)

Q: Which “activity, negative = inhibition” value does the source give for `COc1ccc(COC=O)cc1` here?
A: 1.14% (inactive)

Q: How did the “activity, negative = inhibition” value turn out when `CCCCCCCCSCc1cc(C)c(O)c(CSCCCCCCCC)c1` was run?
A: -4.38% (inactive)

Q: `CCCCCCCC/C=C\CCCCCCCC(=O)OCCCC` was tested. Which activity, negative = inhibition did it give?
A: 0.807% [at 23.6 µM] (inactive)

Q: Which “activity, negative = inhibition” value does the source give for `CC1(c2ccccc2)OC(C(=O)O)=CC1=O` (stereo unspecified) here?
A: 1.23% [at 52.9 µM] (inactive)

Q: For `CC(C)CCCCOC(=O)c1ccccc1C(=O)OCCCCC(C)C`, which “activity, negative = inhibition” value is on record?
A: 0.818% (inactive)

Q: For `CCOc1ccc(NC(=O)OC(C)C)cc1OCC`, which “activity, negative = inhibition” value is on record?
A: 8.33% (inactive)

Q: Which “activity, negative = inhibition” value does the source give for `CC(C)(C)CC(C)(C)c1ccc(OCCO)cc1` here?
A: 3.39% (inactive)

Q: How did the “activity, negative = inhibition” value turn out when `CC(C)[N+](C)(C)CC(O)COc1cccc2ccccc12` (stereo unspecified) was run?
A: -3.2% [at 52.9 µM] (inactive)

Q: For `CCCCCCCC/C=C/CCCOC(C)=O`, which “activity, negative = inhibition” value is on record?
A: 0.316% (inactive)

Q: How did the “activity, negative = inhibition” value turn out when `C=CC1CO1` (stereo unspecified) was run?
A: 0.307% (inactive)

Q: `CC(C)=CCC/C(C)=C/COC=O` was tested. Which “activity, negative = inhibition” value did it give?
A: -3.03% (inactive)

Q: For `CCOC(=O)C(C)(C)C`, which “activity, negative = inhibition” value is on record?
A: -0.45% (inactive)

Q: How did the “activity, negative = inhibition” value turn out when `C#C[C@]1(OC(C)=O)CC[C@H]2[C@@H]3CCC4=C/C(=N/O)CC[C@@H]4[C@H]3CC[C@@]21CC` was run?
A: 3.79% [at 52.9 µM] (inactive)

Q: For `Cc1cccc(C)c1NC(=O)C(C)N` (stereo unspecified), which “activity, negative = inhibition” value is on record?
A: 0.594% [at 52.9 µM] (inactive)

Q: With `CCCCOCCOC(=O)c1cccnc1` as the compound, how does the “activity, negative = inhibition” value read?
A: -1.51% [at 52.9 µM] (inactive)

target: Acetylcholinesterase (Homo sapiens) (UniProt P22303); assay: Acetylcholinesterase (AChE) small molecule antagonists: enzyme-based qHTS assay (AID 1347397); conditions: Potency: AChE enzyme activity inhibition; outcome: AChE enzyme activity inhibition; series mostly up to 115 µM; activity change, negative = inhibition: at the top concentration; further: nearly all actives have a fitted effect of over 55% in size
Summary of the method: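 Recombinant human AChE (50 mU/mL) preincubated with compound 30 min at room temperature; acetylthiocholine plus DTNB then added, and thiocholine formation read colorimetrically after 10 min at room temperature. DMSO served as vehicle control.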

Q: `C=CCN(CC=C)CC=C` was tested. Which “activity change, negative = inhibition” value did it give?
A: 0.723% (inactive)

Q: `CO[C@H]1C=CO[C@@]2(C)Oc3c(C)c(O)c4c(O)c(cc(O)c4c3C2=O)NC(=O)/C(C)=C\C=C/[C@H](C)[C@H](O)[C@@H](C)[C@@H](O)[C@@H](C)[C@H](OC(C)=O)[C@@H]1C` was tested. Which “activity change, negative = inhibition” value did it give?
A: 14.9% (inactive)

Q: Which activity change, negative = inhibition does the source give for `COC(=O)C1CC(=O)C(C(=O)OC)CC1=O` (stereo unspecified) here?
A: 0.472% [at 10.5 µM] (inactive)

Q: Which “activity change, negative = inhibition” value does the source give for `CC(CN(C)C)CN1c2ccccc2CCc2ccccc21` (stereo unspecified) here?
A: 1.11% [at 53 µM] (inactive)

Q: With `C1C[C@@H]2[C@H]3CC[C@H](C3)[C@@H]2C1` as the compound, how does the “activity change, negative = inhibition” value read?
A: 0.952% (inactive)

Q: For `O=C(Nc1ccc(Oc2ccc(Cl)cc2)c(Cl)c1)c1cc(I)cc(I)c1O`, which “activity change, negative = inhibition” value is on record?
A: -8.92% [at 53 µM] (inactive)

Q: For `Cc1ccc(C(C)OC(=O)C2(C)CCC(C(=O)O)C2(C)C)cc1` (stereo unspecified), which “activity change, negative = inhibition” value is on record?
A: -0.146% [at 53 µM] (inactive)

Q: `C=CCCCCCCCCC(=O)OCCCC` was tested. Which “activity change, negative = inhibition” value did it give?
A: 0.141% (inactive)

Q: With `O=C1OC(=O)C2C3C=CC(C3)C12` (stereo unspecified) as the compound, how does the “activity change, negative = inhibition” value read?
A: 0.527% (inactive)

Q: `CCCCN1CCCC1C(=O)Nc1c(C)cc(C)cc1C` (stereo unspecified) was tested. Which “activity change, negative = inhibition” value did it give?
A: -0.831% [at 53 µM] (inactive)

Q: With `O=C(Oc1cccc2cccnc12)c1ccccc1` as the compound, how does the “activity change, negative = inhibition” value read?
A: 0.135% [at 53 µM] (inactive)

Q: How did the activity change, negative = inhibition turn out when `O=S(O)(O)=S` was run?
A: 0.136% [at 10.5 µM] (inactive)

Q: `CCCCNC1CC(C)(C)NC(C)(C)C1` was tested. Which “activity change, negative = inhibition” value did it give?
A: -0.158% (inactive)

Q: For `CCc1ccc(O)c(OC)c1`, which “activity change, negative = inhibition” value is on record?
A: 1.75% (inactive)

Q: How did the “activity change, negative = inhibition” value turn out when `CC/C=C\CCOC(C)=O` was run?
A: 0.226% (inactive)

Q: `CC(=O)Oc1ccc(C(C)=O)cc1` was tested. Which “activity change, negative = inhibition” value did it give?
A: 2.6% (inactive)

Q: Which “activity change, negative = inhibition” value does the source give for `CNCCO` here?
A: -1.58% (inactive)

Q: For `Nc1ccc(S(=O)(=O)O)c(N)c1`, which “activity change, negative = inhibition” value is on record?
A: 3.03% (inactive)

Q: With `N#CCN(CC#N)CCN(CC#N)CC#N` as the compound, how does the “activity change, negative = inhibition” value read?
A: 0.61% (inactive)

Q: `CCO` was tested. Which “activity change, negative = inhibition” value did it give?
A: 0.953% (inactive)

Q: With `CC1=C(CC(=O)O)c2cc(F)ccc2/C1=C\c1ccc(S(C)(=O)=O)cc1` as the compound, how does the “activity change, negative = inhibition” value read?
A: 7.43% [at 53 µM] (inactive)

Q: Which “activity change, negative = inhibition” value does the source give for `COC(=O)c1ccc(I)cc1S(=O)(=O)NC(=O)Nc1nc(C)nc(OC)n1` here?
A: -0.657% (inactive)

Q: For `CCCCC(CC)COP(=O)(O)O` (stereo unspecified), which “activity change, negative = inhibition” value is on record?
A: 0.535% (inactive)

Q: With `CCCCCCCCCC#N` as the compound, how does the “activity change, negative = inhibition” value read?
A: 0.256% (inactive)

Q: For `COc1ccc(COC=O)cc1`, which “activity change, negative = inhibition” value is on record?
A: -0.0621% (inactive)

Q: Which “activity change, negative = inhibition” value does the source give for `CCCCCCCCSCc1cc(C)c(O)c(CSCCCCCCCC)c1` here?
A: -5.16% (inactive)

Q: How did the activity change, negative = inhibition turn out when `CCCCCCCC/C=C\CCCCCCCC(=O)OCCCC` was run?
A: 0.806% [at 23.6 µM] (inactive)

Q: For `CC1(c2ccccc2)OC(C(=O)O)=CC1=O` (stereo unspecified), which “activity change, negative = inhibition” value is on record?
A: -0.277% [at 53 µM] (inactive)

Q: Which “activity change, negative = inhibition” value does the source give for `CC(C)CCCCOC(=O)c1ccccc1C(=O)OCCCCC(C)C` here?
A: -3.67% (inactive)

Q: `CCOc1ccc(NC(=O)OC(C)C)cc1OCC` was tested. Which “activity change, negative = inhibition” value did it give?
A: 2.51% (inactive)

Q: How did the “activity change, negative = inhibition” value turn out when `CC(C)(C)CC(C)(C)c1ccc(OCCO)cc1` was run?
A: 1.5% (inactive)

Q: With `CC(C)[N+](C)(C)CC(O)COc1cccc2ccccc12` (stereo unspecified) as the compound, how does the “activity change, negative = inhibition” value read?
A: 0.27% [at 53 µM] (inactive)

Q: With `CCCCCCCC/C=C/CCCOC(C)=O` as the compound, how does the “activity change, negative = inhibition” value read?
A: 3.88% (inactive)

Q: Which “activity change, negative = inhibition” value does the source give for `C=CC1CO1` (stereo unspecified) here?
A: -0.38% (inactive)

Q: Which “activity change, negative = inhibition” value does the source give for `CC(C)=CCC/C(C)=C/COC=O` here?
A: 1.1% (inactive)

Q: With `CCOC(=O)C(C)(C)C` as the compound, how does the “activity change, negative = inhibition” value read?
A: -0.545% (inactive)

Q: `C#C[C@]1(OC(C)=O)CC[C@H]2[C@@H]3CCC4=C/C(=N/O)CC[C@@H]4[C@H]3CC[C@@]21CC` was tested. Which “activity change, negative = inhibition” value did it give?
A: 0.139% [at 53 µM] (inactive)

Q: Which “activity change, negative = inhibition” value does the source give for `Cc1cccc(C)c1NC(=O)C(C)N` (stereo unspecified) here?
A: -0.0513% [at 53 µM] (inactive)

Q: With `CCCCOCCOC(=O)c1cccnc1` as the compound, how does the “activity change, negative = inhibition” value read?
A: -0.135% [at 53 µM] (inactive)
